This is a sample that favours compounds with a hit; in the whole collection about 3.1% have one here.
Rtt109 Vps75: inhibitors of C. albicans Rtt109/Vps75 HAT, primary screen, biochemical, ThioGlo CoA-SH fluorescence, plate reader | Histone acetyltransferase RTT109 (Candida albicans (strain SC5314 / ATCC MYA-2876)), … | purified Rtt109/Vps75, 4 h | inhibition, % at 34.9 µM | actives 0.16% (n = 330,000) | AID 540336, 2011;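 active = inhibition of at least 50% in every replicate; inconclusive = best replicate reaches 50% inhibition but some replicates fall short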
Target sequence (Q5AAJ8 whole entry, looked up): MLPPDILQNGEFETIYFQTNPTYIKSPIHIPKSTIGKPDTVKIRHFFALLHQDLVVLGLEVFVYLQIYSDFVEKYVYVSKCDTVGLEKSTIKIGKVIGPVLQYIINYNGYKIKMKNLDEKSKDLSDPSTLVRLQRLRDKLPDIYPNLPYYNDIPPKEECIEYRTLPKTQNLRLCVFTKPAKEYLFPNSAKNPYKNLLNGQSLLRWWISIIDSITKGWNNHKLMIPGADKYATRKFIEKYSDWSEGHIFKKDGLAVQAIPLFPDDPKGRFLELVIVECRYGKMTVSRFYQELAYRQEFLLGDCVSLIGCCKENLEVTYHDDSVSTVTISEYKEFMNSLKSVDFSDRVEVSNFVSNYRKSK
esBAF inh: Bmi1 luciferase reporter increase in mESCs, primary screen, esBAF inhibitor project, mouse ES cells, Bmi1 luciferase knock-in, single point | 24 h; 100% = twice the neutral-well signal | reporter increase, % at 12.5 µM | actives 2% (n = 350,000); in the data active = activation above about 40%; inconclusive = no clear call, values can overlap the other calls;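 also: 0% = median of the plate's neutral control wells and 100% = double that signal; a rise in the Bmi1 reporter signal indicates esBAF inhibition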
Statin myotox sup: suppressors of statin myotoxicity in C2C12 myotubes, primary screen, cell-based, single point, plate reader | C2C12 myotubes + simvastatin, ATP luminescence, 48 h; scaled: DMSO 0, geranylgeraniol control 100 | rescue of ATP level, % at 7.49 µM | actives 0.78% (n = 330,000);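 active = mean ATP rescue above about 67%, or every replicate alone reaching that limit, limit read from the data, passing the limit was not always enough; inconclusive = no clear call, values can overlap the other calls; inactive = mean under the limit and some replicate under it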;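 also: myotubes were challenged with 10 µM simvastatin during compound exposure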
MITF TRPM1 HTS: activators of MITF-driven TRPM1 promoter reporter, primary screen, cell-based, SK-MEL-5, luciferase, single point; SK-MEL-5 TRPM1-promoter luciferase, 24 h; % of positive control, neutral wells = 0; activation, % at 12.5 µM; actives 0.75% (n = 300,000); AID 588334, 2011;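 active = mean activation of at least 80% with every replicate also reaching 80%; inconclusive = mean reaches 80% but some replicate falls short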;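 also: 0% = neutral control wells and 100% = parthenolide positive control wells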
Wnt bcat act: Wnt/beta-catenin pathway activators, primary screen, cell-based, plate reader, single point | Wnt/beta-catenin reporter cell assay, activator | actives 1.2% (n = 300,000) | activation, % at 9.35 µM | AID 743398, 2014; in the data active = activation above about 30%, passing the limit was not always enough; inconclusive = no clear call, values can overlap the other calls;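 also: 0% = neutral control wells and 100% = positive control wells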
* = called active by the depositor; u = inconclusive; x = no result given.

SMILES	Rtt109 Vps75	esBAF inh	Statin myotox sup	MITF TRPM1 HTS	Wnt bcat act
O=C(COc1ncnc2ccccc12)c1ccc2c(c1)OCCO2	0.6	13.8	72.2*	59.9	19.7
O=C(Cc1ccc2cccnc2c1)c1ccc(O)cc1O	59.6*	15.9	-9.7	26.4	x
Cc1ccccc1Nc1sc(C(=O)Nc2cccc(Cl)c2)c(N)c1C(N)=O	-11.2	x	x	16.5	51.5*
CCCCn1c(=N)n(CC(=O)c2ccc(Br)s2)c2ccccc21	3.1	0.4	-22.8	-89.5	0.6
NC(=O)c1ccsc1NC(=O)CCc1ccccc1	1.3	39.4	4.6	58.3	9.2
C[C@H]1CCCCO[C@H](CN(C)S(=O)(=O)c2ccc(Cl)cc2)[C@@H](C)CN([C@@H](C)CO)C(=O)c2cc(NS(=O)(=O)c3cn(C)cn3)ccc2O1	x	1.6	x	x	x
C[C@@H]1CN([C@H](C)CO)C(=O)Cc2cc(NC(=O)Nc3ccc4c(c3)OCO4)ccc2O[C@H]1CN(C)Cc1ccc(Oc2ccccc2)cc1	x	6.4	39.0	x	x
COc1ccccc1CN1C[C@H](C)[C@H](OC)CN(C)C(=O)c2cc(NC(C)=O)ccc2OC[C@H]1C	x	-1.5	-21.0	x	x
Cc1cc(N)n2ncc(-c3ccccc3)c2n1	2.6	51.4*	0.1	65.1	x
C[C@@H]1CCCCO[C@@H](CN(C)C(=O)Cc2ccccc2)[C@@H](C)CN([C@H](C)CO)C(=O)c2cc(NC(=O)CCC(F)(F)F)ccc2O1	x	1.6	-3.2	x	x
COc1ccc2c(c1)CCc1c(C(=O)NCc3ccco3)noc1-2	-2.4	41.8*	3.7	100.3*	21.3
COc1cccc(NC2SC(=O)N(c3ccccc3)C2=O)c1 (stereo not given)	-3.5	59.2*	11.0	x	25.2
Cc1snc(SCC(=O)c2ccc(Cl)cc2)c1C#N	-2.9	30.2	28.1	125.8*	x
CN=C1S/C(=C\c2ccc(N3CCOCC3)c(F)c2)C(=O)N1C	-5.3	70.8*	-9.6	x	1.9
O=C(Nc1nccs1)OCc1ccccc1	x	x	x	x	34.3*
Cc1ccc(C)c(OCc2cc(C(=O)N3CC[C@@H]4CCCC[C@H]4C3)no2)c1	-4.4	54.4*	-5.6	22.4	17.4
Clc1ccccc1-c1nnc(-c2cccs2)o1	-3.9	46.0*	8.2	53.9	12.1
C[C@H]1CN([C@@H](C)CO)S(=O)(=O)c2ccc(C#CCN(C)C)cc2O[C@H]1CN(C)C(=O)C1CCC1	x	-2.4	0.8	x	x
Cc1ccc(C(=O)Nc2ccncc2)cc1[N+](=O)[O-]	-9.6	2.1	-13.5	x	-0.4
COc1ccc(-c2nnc(SC(C)C(=O)Nc3ccc4c(c3)OCCO4)o2)cc1 (stereo not given)	-8.5	46.2*	8.9	u	x
Cc1ccc(-c2ccc3c(c2)O[C@@H](CN(C)S(C)(=O)=O)[C@@H](C)CN([C@H](C)CO)S3(=O)=O)cc1	x	1.3	-4.4	x	x
Cc1ccc(-c2nc(CS(=O)CC(=O)NC3CCCCC3)c(C)o2)cc1 (stereo not given)	-13.0	-2.2	104.9*	-3.9	-1.3
COc1ccc2sc(NC(=O)NC(=O)c3c(Cl)cccc3Cl)nc2c1	10.0	x	x	x	2.4
C/C(=N\OC(=O)c1ccc(C)cc1)c1sc(C)nc1C	4.2	10.3	11.2	23.3	x
C[C@@H]1CN([C@@H](C)CO)C(=O)Cc2cc(NS(C)(=O)=O)ccc2O[C@@H]1CN(C)Cc1ccncc1	x	1.8	2.2	x	x
SMILES	Rtt109 Vps75	esBAF inh	Statin myotox sup	MITF TRPM1 HTS	Wnt bcat act
CC1CCCN(c2nc3ccsc3c(=O)s2)C1 (stereo not given)	-7.8	x	x	72.9	52.5*
O=C(C[C@@H]1CC[C@H]2[C@@H](COC[C@H](O)CN2C(=O)c2ccncc2)O1)NC1Cc2ccccc2C1	x	1.7	7.6	x	x
CCc1nc(N2CCC3(CC2)OCCO3)c2nnn(Cc3ccccc3)c2n1	32.7	3.1	12.8	-4.5	9.7
COc1cc(SC)ccc1C(=O)Nc1ccc(Br)cn1	-4.4	-83.1	6.3	-56.5	-4.1
NC(=O)c1ccsc1NC(=O)c1ccc2c(c1)CCCC2	-1.3	-38.8	-186.9	-11.8	24.0
Cc1ccc(NC(=O)c2ccc3snnc3c2)cc1C	-7.2	u	-1.4	63.5	21.0
O=C(CSc1nc2sc3c(c2c(=O)n1-c1ccccc1)CCCC3)NCc1ccco1	-1.5	-11.6	7.1	-32.5	-2.3
CCC(=O)NCCc1nc2cc(NC(=O)c3ccc(OC)cc3)ccc2n1C	x	u	-2.7	45.8	x
Cc1cc(-c2nnc3n2N=C(c2ccc(-c4ccccc4)cc2)CS3)n[nH]1	-0.3	-2.9	16.2	x	-3.6
CCN(C(=O)C=Cc1ccco1)c1ccccc1	2.0	5.4	2.2	-6.9	204.2*
CCCNC(=O)N(C)C[C@@H]1Oc2ncc(C3=CCCC3)cc2C(=O)N([C@@H](C)CO)C[C@H]1C	x	6.4	2.2	x	x
Cc1cccn2cc(-c3ccc(Cl)cc3)nc12	4.3	x	x	5.6	9.7
Cc1oc(-c2ccc(Cl)cc2)nc1CS(=O)CC(=O)NC1CCCCC1 (stereo not given)	-0.8	3.7	21.6	-2.6	2.1
COc1ccccc1-c1ccc([C@@H]2[C@@H](CO)N3CCCCN(C(=O)CN4CCOCC4)C[C@@H]23)cc1	x	-10.3	-15.5	x	x
Cc1cccc(-c2nnc(-c3cccc(NC(=O)Cc4cccs4)c3)o2)c1	1.8	80.5*	3.3	55.6	x
Nc1ccc(C(=O)OCCc2ccccc2)cc1	0.3	-12.1	-4.7	100.7*	60.2*
O=C(COc1ncnc2cc(Cl)ccc12)c1ccc2c(c1)OCCO2	2.4	59.1*	-0.9	79.8	55.0*
Nc1ccccc1-n1cccc1	1.0	x	x	x	61.5*
O=C(COC(=O)c1n[nH]c(=O)c2ccccc12)Nc1ccccc1F	-3.4	1.6	3.8	-10.1	-0.1
CC(NC(=O)c1cc(COc2cccc(C(F)(F)F)c2)on1)c1nccs1 (stereo not given)	1.6	60.8*	-3.0	65.9	13.2
O=C1NC(c2ccc(Br)cc2)=N/C1=C/c1ccco1	-2.6	x	x	97.1*	x
O=C(Nc1cccc(Cl)c1)c1cnc[nH]1	6.5	58.1*	-4.8	71.2	18.7
Cc1ccc(S(=O)(=O)N(C)C[C@@H]2Oc3ccc(NS(=O)(=O)c4cn(C)cn4)cc3CC(=O)N([C@H](C)CO)C[C@@H]2C)cc1	x	0.1	7.3	x	x
CCCc1ccc2oc(C(=O)N(C)Cc3nccs3)c(C)c2c1	-5.7	52.2*	-6.0	40.8	12.8
COc1cccc(-c2nnc(N(C)C(=O)C3CCOC3)s2)c1 (stereo not given)	4.8	31.7	97.1*	67.0	12.0
Cc1ccc(S(=O)(=O)N(C)C[C@@H]2OCCCC[C@@H](C)Oc3ccc(NC(=O)Nc4ccc(F)cc4)cc3C(=O)N([C@@H](C)CO)C[C@@H]2C)cc1	x	8.5	x	x	x
c1ccc2c(CCNc3ncnc4nc[nH]c34)cccc2c1	-0.4	38.4	85.8*	11.7	3.3

Assay outcomes from PubChem BioAssay.
